Laboratory results from PubChem BioAssay (NCATS).
Results filed as inconclusive are left out. Calls of active or inactive are those of the source. Unless noted, calls come from the whole dose curve; as a rule, active = well fitted curve in the direction sought with a large enough effect; inconclusive = small, poorly fitted or top-dose-only effect, or another doubt; inactive = no such curve, though single readings can be large; an effect the other way counts as inactive or inconclusive.

Assays:
[1] = biological target: Aldehyde dehydrogenase, mitochondrial (Homo sapiens) (UniProt P05091); assay: qHTS for Inhibitors of the Aldehyde Dehydrogenase Family (ALDH2) Validation screens (AID 2061302; active = well fitted inhibition curve with a large enough effect; title and protocol of this record describe different tests;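 note: plate controls were DMSO vehicle for no effect and maximal DPI positive control response for full effect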)
[2] = biological target: Retinaldehyde dehydrogenase 3 (Homo sapiens) (UniProt P47895); assay: qHTS for Inhibitors of the Aldehyde Dehydrogenase Family (ALDH1A3) Validation screen (AID 2061312); note: % is set by controls: 0 for no effect and ±100 for the full control effect; nearly all actives have a fitted effect of over 45% in size
[3] = BET inhibitor-based combinations targeting novel dependencies in MECOM-rearranged (r) AML: SET-2 cell line (AID 2202231); settings: SET-2 AML cells viability, CellTiter-Glo luminescence, 48 h; viability: hits give low values, concentration not given here; note: nearly all actives have a fitted effect of over 35% in size; note: potency is the fitted concentration of half-maximal effect;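 for viability: plate controls were DMSO treated cells for no effect and wells without cells for full effect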
Outline: (§1)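 Luminescent ATP readout (CellTiter-Glo) after 48 hr drug exposure gives viability. Curves span 11 concentrations and are normalized to DMSO and empty wells. Activity is reported as area under the curve and its Z-transform within each cell line.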

[4] = BET inhibitor-based combinations targeting novel dependencies in MECOM-rearranged (r) AML: MV-4-11 cell line (AID 2202233); note: nearly all actives have a fitted effect of over 45% in size; note: potency is the fitted concentration of half-maximal effect
Outline: (§2)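 Luminescent ATP readout (CellTiter-Glo, 15 min at room temperature) after 48 hr drug exposure gave viability. Dose-response curves, normalized to DMSO and empty-well controls, were summarized as area under the curve and its mean-centred Z-score.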

[5] = BET inhibitor-based combinations targeting novel dependencies in MECOM-rearranged (r) AML: HNT-34 cell line (AID 2202234); note: nearly all actives have a fitted effect of over 35% in size; note: potency is the fitted concentration of half-maximal effect
Outline: as §2

[6] = BET inhibitor-based combinations targeting novel dependencies in MECOM-rearranged (r) AML: UCSD-AML1 cell line (AID 2202235); note: nearly all actives have a fitted effect of over 40% in size; note: potency is the fitted concentration of half-maximal effect
Outline: as §2

[7] = BET inhibitor-based combinations targeting novel dependencies in MECOM-rearranged (r) AML: AML-191 cell line (AID 2202236; note: nearly all actives have a fitted effect of over 35% in size; note: potency is the fitted concentration of half-maximal effect)
Outline: as §1

[8] = BET inhibitor-based combinations targeting novel dependencies in MECOM-rearranged (r) AML: AML-194 cell line (AID 2202237; note: nearly all actives have a fitted effect of over 40% in size; note: potency is the fitted concentration of half-maximal effect)
Outline: as §1

[9] = biological target: Aldehyde dehydrogenase, mitochondrial (Homo sapiens) (UniProt P05091); assay: qHTS for Inhibitors of the Aldehyde Dehydrogenase Family (ALDH2) Confirmatory screens (AID 2061303; active = well fitted inhibition curve with a large enough effect; title and protocol of this record describe different tests; note: % is set by controls: 0 for no effect and ±100 for the full control effect; nearly all actives have a fitted effect of over 45% in size)
[10] = BET inhibitor-based combinations targeting novel dependencies in MECOM-rearranged (r) AML: OCI-AML3 cell line (AID 2202232); settings: Potency: OCI-AML3 viability; note: nearly all actives have a fitted effect of over 35% in size; note: potency is the fitted concentration of half-maximal effect
Outline: as §1

N[C@H]1CONC1=O
inactive: Potency [1] | Potency [2]

O=c1c(-c2ccc(O)cc2)coc2cc(O)ccc12
inactive: Potency [1] | Potency [2] | viability [3] 112% | Potency [6] | Potency [7] | Potency [8]
active: Potency [4] 23500 nM | Potency [5] 16600 nM

CCN1C(=O)c2ccccc2S(=O)c2ccc(C(=O)NCc3ccc(C)cc3)cc21 (stereo not given)
inactive: Potency [9]

COc1cc2c(cc1OC)C1CC(=O)C(CC(C)C)CN1CC2 (stereo not given)
inactive: Potency [1] | Potency [2] | viability [3] 109% | Potency [10] | Potency [5] | Potency [6] | Potency [8]

Cn1cnc2c1c(=O)[nH]c(=O)n2C
inactive: Potency [1] | Potency [2] | viability [3] 114% | Potency [10] | Potency [4] | Potency [5] | Potency [6] | Potency [7] | Potency [8]

NCCCC(N)(C(=O)O)C(F)F (stereo not given)
inactive: Potency [1] | viability [3] 102% | Potency [10] | Potency [4] | Potency [5] | Potency [6] | Potency [7] | Potency [8]

OCCN(CCO)c1nc(N2CCCCC2)c2nc(N(CCO)CCO)nc(N3CCCCC3)c2n1
inactive: Potency [1] | Potency [2] | Potency [6] | Potency [8]

COc1ccc2c(c1)CCc1c(C(=O)Nc3cc(C)ccc3O)noc1-2
inactive: Potency [9]

O=C1c2ccccc2-c2n[nH]c3cccc1c23
inactive: Potency [1] | Potency [2]
active: Potency [10] 4680 nM | Potency [4] 3320 nM | Potency [5] 13200 nM

CN[C@H]1CC[C@@H](c2ccc(Cl)c(Cl)c2)c2ccccc21
active: Potency [10] 13200 nM | Potency [7] 18600 nM
inactive: Potency [1] | Potency [2]

CC(=O)[C@]1(O)Cc2c(O)c3c(c(O)c2[C@@H](O[C@H]2C[C@H](N)[C@H](O)[C@H](C)O2)C1)C(=O)c1ccccc1C3=O
inactive: Potency [1]
active: Potency [3] 468 nM | Potency [10] 186 nM | Potency [4] 66.1 nM | Potency [5] 186 nM | Potency [6] 148 nM | Potency [7] 186 nM | Potency [8] 235 nM

NC(=O)[C@H](CC1CCCCC1)NC(=O)[C@H]1CN(C(=O)c2cccc(F)c2)CCN1C(=O)C1CCNCC1
inactive: Potency [9]

O=C1c2c(O)ccc(O)c2C(=O)c2c(NCCNCCO)ccc(NCCNCCO)c21
active: Potency [3] 742 nM | Potency [10] 209 nM | Potency [5] 132 nM | Potency [6] 148 nM | Potency [7] 372 nM | Potency [8] 372 nM
inactive: Potency [1]

CCOC(=O)Cn1c(=O)oc2cc(S(=O)(=O)N3CCN(c4cccc(Cl)c4)CC3)ccc21
inactive: Potency [9]

CN1CCN(C2=Nc3cc(Cl)ccc3Nc3ccccc32)CC1
active: Potency [5] 20900 nM
inactive: Potency [1] | Potency [2] | Potency [10] | Potency [4] | Potency [8]

N[C@@H]1CONC1=O
inactive: Potency [1] | Potency [2] | viability [3] 117% | Potency [10] | Potency [6] | Potency [7] | Potency [8]

CCOc1ccc(NC(=O)c2ccc(-c3cccc(Cl)c3C)o2)cc1
inactive: Potency [9]

CC(C)C(=O)Nc1ccc([N+](=O)[O-])c(C(F)(F)F)c1
inactive: Potency [1] | Potency [2] | viability [3] 93.1% | Potency [5] | Potency [6] | Potency [7] | Potency [8]

NC(=NCc1ccccc1)NC(=O)c1nc(Cl)c(N)nc1N
active: Potency [4] 5250 nM | Potency [5] 14800 nM | Potency [7] 20900 nM | Potency [8] 23500 nM
inactive: Potency [1] | Potency [2] | Potency [6]

C[C@]12CCC(=O)C=C1CC[C@@H]1[C@@H]2[C@@H](O)C[C@@]2(C)[C@H]1CC[C@]2(O)C(=O)CO
active: Potency [7] 417 nM
inactive: Potency [1] | Potency [2] | viability [3] 113% | Potency [10] | Potency [4] | Potency [5] | Potency [6] | Potency [8]

CC(=O)OCC(=O)[C@@]1(O)CC[C@H]2[C@@H]3CCC4=CC(=O)CC[C@]4(C)[C@H]3C(=O)C[C@@]21C
inactive: Potency [1] | Potency [2] | viability [3] 122% | Potency [10] | Potency [4] | Potency [5] | Potency [7] | Potency [8]

COc1nc(C)nc(Cl)c1NC1=NCCN1
inactive: Potency [1] | Potency [2] | viability [3] 107% | Potency [10] | Potency [5] | Potency [6] | Potency [7] | Potency [8]

CCN(CC)S(=O)(=O)c1ccc2c(c1)N(CC(=O)Nc1ccc(OC)cc1)C(=O)CS2
inactive: Potency [9]

O=c1c(-c2ccc(O)cc2)coc2cc(O[C@@H]3O[C@H](CO)[C@@H](O)[C@H](O)[C@H]3O)ccc12
active: Potency [4] 20900 nM
inactive: Potency [1] | Potency [5]

N[C@@H](Cc1ccc(O)c(O)c1)C(=O)O
inactive: Potency [1] | viability [3] 105% | Potency [10] | Potency [4] | Potency [5] | Potency [7] | Potency [8]
